# Assay results reported in PubChem BioAssay (EPA / NIEHS).
# Several values for one entry are separate records, joined by “and”; a condition that tells them apart may be missing. Equal values may be shown once. Results filed as inconclusive are left out. More than one record can exist for a structure, and the calls need not agree. Activity calls are given as the source filed them. How the source made its calls: active means hit-call score of the fitted dose curve at least 0.9, where 1 is the maximum; inconclusive means response in the unintended direction; inactive means score below 0.9.
# Experiments:
# [1] = biological target: human Tropomyosin Receptor Kinase A (TRKA), NTRK1 (gene 4914) (UniProt P04629); test: NVS_ENZ_hTrkA: NovaScreen (NVS) Enzymatic Assay for human Tropomyosin Receptor Kinase A (TRKA) (AID 2283224)
# Method in brief: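 Recombinant human TrkA activity read after 1 h by fluorescence with electrophoretic mobility shift separating substrate and product. Primary screen in duplicate at 25 uM; actives were rerun in concentration-response up to 50 uM. Loss of signal versus DMSO.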
# [2] = biological target: human Vascular Endothelial Growth Factor Receptor 1 (VEGFR1), FLT1 (gene 2321) (UniProt P17948); test: NVS_ENZ_hVEGFR1: NovaScreen (NVS) Enzymatic Assay for human Vascular Endothelial Growth Factor Receptor 1 (VEGFR1) (AID 2283226)
# Protocol: NVS_ENZ_hVEGFR1 is a biochemical, single-readout assay that uses extracted gene-proteins in a cell-free assay. Measurements were taken 1 hour after chemical dosing in a 384-well plate.NVS_ENZ_hVEGFR1 is one of one assay component(s) measured or calculated from the NVS_ENZ_hVEGFR1 assay. It is designed to make measurements of enzyme activity, a form of enzyme reporter, as detected with fluorescence intensity signals by Fluorescence and electrophoretic mobility shift technology.Data from the assay component NVS_ENZ_hVEGFR1 was analyzed into 1 assay endpoint. This assay endpoint, NVS_ENZ_hVEGFR1, was analyzed in the positive analysis fitting direction relative to DMSO as the negative control and baseline of activity. Using a type of enzyme reporter, loss-of-signal activity can be used to understand changes in the enzymatic activity as they relate to the gene FLT1. Furthermore, this assay endpoint can be referred to as a primary readout, because this assay has produced multiple assay endpoints where this one serves a enzymatic activity function. To generalize the intended target to other relatable targets, this assay endpoint is annotated to the kinase intended target family, where the subfamily is receptor tyrosine kinase.
# Binding assays used specific radioligands (tritiated, iodinated) with non-radioactive competitive displacement ligands in agonist or antagonist protocols (as indicated) and various reference compounds and inhibitors to titrate specific binding to receptors and transporters. Most enzyme assays (CYPs, kinases, phosphatases, proteases, HDACs) used recombinant protein and specific substrates (fluorescence mostly, some colorimetric and radioactive) and inhibitors, followed by a biochemical separation of substrate and product. All assays for the biochemical HTS were initially run in duplicate at a single concentration (10 uM for CYP450 assays and 25 uM for all others). […] Each assay was run with positive and negative controls, and concurrent controls on every plate. […]
# [3] = biological target: human Vascular Endothelial Growth Factor Receptor 2 (VEGFR2), KDR (gene 3791) (UniProt P35968); test: NVS_ENZ_hVEGFR2: NovaScreen (NVS) Enzymatic Assay for human Vascular Endothelial Growth Factor Receptor 2 (VEGFR2) (AID 2283230)
# Method in brief: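 Cell-free recombinant VEGFR2 kinase, fluorescent substrate with electrophoretic mobility-shift separation; read 1 h after dosing. Screened at 25 uM in duplicate, hits to concentration-response up to 50 uM; loss-of-signal versus DMSO.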
# [4] = biological target: rabbit Imidazoline 2 Central (I2C), CKB (gene 100009085) (UniProt P00567); test: NVS_ENZ_rabI2C: NovaScreen (NVS) Enzymatic Assay for rabbit Imidazoline 2 Central (I2C) (AID 2283228)
# Method in brief: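 Rabbit brain membranes, cell-free; readout by filter-based scintillation counting 1.5 hours after dosing, loss of signal vs DMSO. Initial duplicate test at 25 uM, then concentration-response with 50 uM top concentration.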
# human Vascular Endothelial Growth Factor Receptor 2 (VEGFR2), KDR (gene 3791), sequence (P35968 whole entry, looked up): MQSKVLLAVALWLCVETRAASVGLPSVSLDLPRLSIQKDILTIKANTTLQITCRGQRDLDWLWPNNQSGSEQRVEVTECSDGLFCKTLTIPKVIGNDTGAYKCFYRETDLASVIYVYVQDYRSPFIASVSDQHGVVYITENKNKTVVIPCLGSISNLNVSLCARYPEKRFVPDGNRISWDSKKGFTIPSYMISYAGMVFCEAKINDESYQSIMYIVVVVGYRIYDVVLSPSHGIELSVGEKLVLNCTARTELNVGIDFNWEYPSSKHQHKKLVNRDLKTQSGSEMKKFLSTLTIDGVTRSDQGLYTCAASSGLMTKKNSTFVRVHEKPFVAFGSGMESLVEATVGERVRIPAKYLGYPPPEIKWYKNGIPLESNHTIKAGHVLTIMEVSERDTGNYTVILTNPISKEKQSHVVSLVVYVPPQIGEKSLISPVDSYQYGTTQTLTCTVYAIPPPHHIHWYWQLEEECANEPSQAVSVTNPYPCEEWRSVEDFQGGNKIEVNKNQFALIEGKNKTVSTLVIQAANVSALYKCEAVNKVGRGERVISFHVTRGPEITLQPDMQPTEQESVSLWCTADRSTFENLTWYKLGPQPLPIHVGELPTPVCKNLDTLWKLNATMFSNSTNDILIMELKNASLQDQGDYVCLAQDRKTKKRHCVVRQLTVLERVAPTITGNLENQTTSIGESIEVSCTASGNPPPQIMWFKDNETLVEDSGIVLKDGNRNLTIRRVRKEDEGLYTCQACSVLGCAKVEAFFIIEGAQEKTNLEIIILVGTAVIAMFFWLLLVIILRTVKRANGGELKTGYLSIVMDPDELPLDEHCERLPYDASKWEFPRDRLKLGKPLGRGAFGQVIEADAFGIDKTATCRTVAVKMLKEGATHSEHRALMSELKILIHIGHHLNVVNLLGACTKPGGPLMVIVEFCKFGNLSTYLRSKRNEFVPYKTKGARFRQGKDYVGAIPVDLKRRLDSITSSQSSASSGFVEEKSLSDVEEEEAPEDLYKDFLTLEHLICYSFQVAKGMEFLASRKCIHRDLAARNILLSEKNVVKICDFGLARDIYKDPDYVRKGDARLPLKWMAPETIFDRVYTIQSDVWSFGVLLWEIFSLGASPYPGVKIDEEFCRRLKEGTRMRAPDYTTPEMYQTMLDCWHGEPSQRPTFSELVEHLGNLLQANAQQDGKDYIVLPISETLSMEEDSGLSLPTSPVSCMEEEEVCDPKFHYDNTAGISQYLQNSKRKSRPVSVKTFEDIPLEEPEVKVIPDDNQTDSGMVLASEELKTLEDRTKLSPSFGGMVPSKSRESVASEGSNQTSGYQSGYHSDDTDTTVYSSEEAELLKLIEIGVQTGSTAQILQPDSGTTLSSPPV
# human Vascular Endothelial Growth Factor Receptor 1 (VEGFR1), FLT1 (gene 2321), sequence (P17948 whole entry, looked up): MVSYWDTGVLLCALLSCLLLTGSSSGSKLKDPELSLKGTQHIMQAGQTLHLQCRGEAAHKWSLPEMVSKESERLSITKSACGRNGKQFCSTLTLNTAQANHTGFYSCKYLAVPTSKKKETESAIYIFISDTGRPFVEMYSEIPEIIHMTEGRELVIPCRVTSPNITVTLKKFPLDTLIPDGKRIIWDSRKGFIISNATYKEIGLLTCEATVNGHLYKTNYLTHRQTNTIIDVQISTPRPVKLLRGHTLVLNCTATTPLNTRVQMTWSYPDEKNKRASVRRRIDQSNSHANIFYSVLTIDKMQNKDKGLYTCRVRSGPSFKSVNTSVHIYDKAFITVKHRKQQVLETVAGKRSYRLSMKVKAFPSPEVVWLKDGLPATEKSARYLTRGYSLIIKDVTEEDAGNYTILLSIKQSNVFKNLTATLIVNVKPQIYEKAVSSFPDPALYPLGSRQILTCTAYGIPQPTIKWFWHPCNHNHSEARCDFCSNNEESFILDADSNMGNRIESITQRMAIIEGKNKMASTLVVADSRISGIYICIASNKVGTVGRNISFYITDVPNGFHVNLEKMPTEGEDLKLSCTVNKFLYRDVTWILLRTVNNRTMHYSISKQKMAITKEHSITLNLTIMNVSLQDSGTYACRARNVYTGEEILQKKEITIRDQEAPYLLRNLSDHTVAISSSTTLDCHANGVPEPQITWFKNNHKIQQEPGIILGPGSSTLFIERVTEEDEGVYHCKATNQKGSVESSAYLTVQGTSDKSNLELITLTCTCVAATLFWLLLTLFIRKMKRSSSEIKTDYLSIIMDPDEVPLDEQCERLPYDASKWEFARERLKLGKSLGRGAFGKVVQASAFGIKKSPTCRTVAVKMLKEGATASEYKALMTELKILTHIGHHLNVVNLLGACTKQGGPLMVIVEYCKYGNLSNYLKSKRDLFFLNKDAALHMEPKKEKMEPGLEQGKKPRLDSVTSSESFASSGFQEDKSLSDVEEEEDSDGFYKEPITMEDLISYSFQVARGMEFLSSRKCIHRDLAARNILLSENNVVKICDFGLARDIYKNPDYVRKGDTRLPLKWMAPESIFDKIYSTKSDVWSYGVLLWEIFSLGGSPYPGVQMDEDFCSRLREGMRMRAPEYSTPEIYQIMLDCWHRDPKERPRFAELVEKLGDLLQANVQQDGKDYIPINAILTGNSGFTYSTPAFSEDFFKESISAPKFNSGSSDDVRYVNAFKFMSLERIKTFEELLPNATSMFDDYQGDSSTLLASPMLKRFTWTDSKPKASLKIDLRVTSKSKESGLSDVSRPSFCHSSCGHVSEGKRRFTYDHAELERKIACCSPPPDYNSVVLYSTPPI
# rabbit Imidazoline 2 Central (I2C), CKB (gene 100009085), sequence (P00567 whole entry, looked up): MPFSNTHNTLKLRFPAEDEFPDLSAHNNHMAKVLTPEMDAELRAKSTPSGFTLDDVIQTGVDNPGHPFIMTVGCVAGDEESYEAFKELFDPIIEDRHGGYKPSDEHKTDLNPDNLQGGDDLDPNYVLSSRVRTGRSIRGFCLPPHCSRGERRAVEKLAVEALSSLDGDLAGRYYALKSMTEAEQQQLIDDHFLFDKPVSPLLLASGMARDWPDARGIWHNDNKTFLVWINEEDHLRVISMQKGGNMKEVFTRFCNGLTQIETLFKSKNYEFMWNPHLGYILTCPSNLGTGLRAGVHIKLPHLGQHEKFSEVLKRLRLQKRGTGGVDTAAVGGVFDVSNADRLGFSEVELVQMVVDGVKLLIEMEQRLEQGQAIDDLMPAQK
# human Tropomyosin Receptor Kinase A (TRKA), NTRK1 (gene 4914), sequence (P04629 whole entry, looked up): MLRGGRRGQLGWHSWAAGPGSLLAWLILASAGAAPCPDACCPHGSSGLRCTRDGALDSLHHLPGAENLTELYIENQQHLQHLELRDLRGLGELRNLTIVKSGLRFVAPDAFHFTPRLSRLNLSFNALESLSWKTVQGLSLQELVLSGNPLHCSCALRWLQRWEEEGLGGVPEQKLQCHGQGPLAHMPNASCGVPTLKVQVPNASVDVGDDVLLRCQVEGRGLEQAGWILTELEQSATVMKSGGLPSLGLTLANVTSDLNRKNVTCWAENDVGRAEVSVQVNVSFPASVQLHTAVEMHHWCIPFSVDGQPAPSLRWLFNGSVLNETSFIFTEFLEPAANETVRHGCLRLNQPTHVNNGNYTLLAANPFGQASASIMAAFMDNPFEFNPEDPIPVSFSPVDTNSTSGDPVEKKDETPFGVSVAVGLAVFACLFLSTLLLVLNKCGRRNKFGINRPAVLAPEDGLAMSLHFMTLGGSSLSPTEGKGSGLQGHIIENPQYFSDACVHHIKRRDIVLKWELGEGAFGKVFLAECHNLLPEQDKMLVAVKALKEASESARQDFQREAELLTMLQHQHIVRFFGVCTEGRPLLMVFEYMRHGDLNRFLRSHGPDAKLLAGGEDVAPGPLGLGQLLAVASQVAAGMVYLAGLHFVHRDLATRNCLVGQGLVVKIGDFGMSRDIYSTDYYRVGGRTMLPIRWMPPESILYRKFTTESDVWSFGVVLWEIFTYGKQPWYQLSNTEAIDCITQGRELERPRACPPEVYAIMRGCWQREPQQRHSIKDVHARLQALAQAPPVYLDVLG
smiles,measurement,setting,value
CN(C)[C@@H]1C(=O)C(C(N)=O)=C(O)[C@@]2(O)C(=O)C3=C(O)c4c(O)cccc4[C@@](C)(O)[C@H]3[C@H](O)[C@@H]12,AC50,[1],17.8 µM (active)
same,AC50,[2],3.49 µM (active)
same,outcome,[2],inactive
same,AC50,[3],12.3 µM (active) and 18.2 µM (active)
same,outcome,[3],inactive
CCOP(=S)(OCC)SCCSCC,outcome,[2],inactive
C#CC(C)(C)NC(=O)c1cc(Cl)cc(Cl)c1,outcome,[4],inactive
CCC(=O)Nc1ccc(Cl)c(Cl)c1,AC50,[4],15.7 µM (active)
CC[C@H](C)[C@H]1O[C@]2(C=C[C@@H]1C)C[C@@H]1C[C@@H](C/C=C(\C)[C@@H](O[C@H]3C[C@H](OC)[C@@H](O[C@H]4C[C@H](OC)[C@@H](NC)[C@H](C)O4)[C@H](C)O3)[C@@H](C)/C=C/C=C3\CO[C@@H]4[C@H](O)C(C)=C[C@@H](C(=O)O1)[C@]34O)O2,outcome,[3],inactive
